Assay outcomes (PubChem BioAssay)
POLK inh = blocks human DNA polymerase kappa activity; 400,000 compounds, 0.53% hits; Potency, µM (doses to about 107 µM), for the others: at the top dose activity, negative = inhibition, actives largely listed as inhibitors; Q9UBT6; AID 588579; purified Pol kappa, fluorescent DNA synthesis assay, 10 min; also: % is scaled to controls: 0 for no effect and ±100 for the full control effect
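50 nM final substrate added after 15 min RT preincubation of 10 nM Pol kappa with compound; fluorescence read at 0 and 10 min.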
Pol eta inh = inhibitors of human DNA polymerase eta; Potency, µM (highest dose often 114 µM), for the others: top-dose activity change, negative = inhibition, usual class: inhibitors; 390,000 compounds, 1.2% hits; recombinant Pol eta, fluorescent DNA replication assay; Q9Y253; AID 588591; also: % is scaled to controls: 0 for no effect and ±100 for the full control effect
Target sequence (Q9Y253 whole entry, looked up): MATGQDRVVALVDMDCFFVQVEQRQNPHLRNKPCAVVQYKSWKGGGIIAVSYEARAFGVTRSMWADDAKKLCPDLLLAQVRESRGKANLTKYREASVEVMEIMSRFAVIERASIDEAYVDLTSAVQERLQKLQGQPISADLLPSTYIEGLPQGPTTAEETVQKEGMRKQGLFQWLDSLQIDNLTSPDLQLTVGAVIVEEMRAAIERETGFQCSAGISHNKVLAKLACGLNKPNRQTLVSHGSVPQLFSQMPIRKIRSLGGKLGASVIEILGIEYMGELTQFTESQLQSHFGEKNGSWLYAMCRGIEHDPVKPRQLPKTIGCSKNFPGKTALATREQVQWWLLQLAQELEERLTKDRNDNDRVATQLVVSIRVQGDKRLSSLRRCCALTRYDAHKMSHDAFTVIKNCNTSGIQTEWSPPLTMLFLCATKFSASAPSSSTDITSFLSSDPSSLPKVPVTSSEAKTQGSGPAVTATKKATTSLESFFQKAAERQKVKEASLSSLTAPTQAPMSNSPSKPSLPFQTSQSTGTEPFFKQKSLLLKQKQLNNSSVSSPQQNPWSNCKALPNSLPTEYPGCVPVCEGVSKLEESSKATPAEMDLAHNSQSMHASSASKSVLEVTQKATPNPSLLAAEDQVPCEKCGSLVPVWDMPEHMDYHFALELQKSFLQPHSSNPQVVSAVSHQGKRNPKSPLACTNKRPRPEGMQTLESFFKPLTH
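Pol eta (10 nM) was preincubated with compounds for 15 min at room temperature, after which fluorescent replication substrate (50 nM final) was added to start the reaction. Fluorescence was read kinetically at 0 and 10 min.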
L3MBTL1 inh = L3MBTL1 (human) inhibition | Potency, µM (top dose mostly 57.1 µM), without a hit: top-dose activity, negative = inhibition, usual class: inhibitors | AID 485360 | AlphaScreen L3MBTL1–H3K9me1 peptide binding | 230,000 compounds, 0.66% hits | Q9Y468; also: % is scaled to controls: 0 for no effect and ±100 for the full control effect; nearly all actives have a fitted effect of over 60% in size
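Displacement of a biotinylated histone H3(1-15) peptide monomethylated at Lys9 (75 nM) from L3MBTL1 (50 nM) was measured by AlphaScreen after a 30 min room-temperature compound incubation; cefsulodin titration served as intraplate control.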
POLI inh = DNA polymerase iota (human) inhibition. 390,000 compounds, 1% hits. Potency, µM (titrated, usually from 115 µM), inactives show top-dose activity, negative = inhibition, hits mostly inhibitors. Pol iota fluorescent replication assay, 10 min. Q9UNA4
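Fluorescent replication assay read twice, at 0 min and 10 min after adding 50 nM (final) substrate. Enzyme (10 nM) and compounds were first incubated 15 min at room temperature; enzyme-free buffer wells were negative controls.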
WRN inhibitor = inhibitors of human WRN helicase; Q14191; WRN helicase unwinding, fluorescent forked duplex, kinetic; Potency, µM (doses to about 114 µM), without a hit: top-dose activity change, negative = inhibition, actives largely listed as inhibitors; 360,000 compounds, 0.46% hits; AID 651768; also: % is scaled to controls: 0 for no effect and ±100 for the full control effect; nearly all actives have a fitted effect of over 55% in size
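Enzyme (20 nM final) and test compound sit together 15 min at room temperature before substrate addition. Substrate is a single-forked duplex oligonucleotide (100 nM) labelled with fluorophore and quencher, with 2 mM ATP; helicase unwinding raises red fluorescence, read kinetically.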
POLB inh = inhibitors of human DNA polymerase beta. P06746. Pol beta primer extension/strand displacement, fluorescence kinetic. Potency, µM (titrated, usually from 114 µM), for inactives: top-dose activity change, negative = inhibition, actives largely listed as inhibitors. 340,000 compounds, 1.3% hits. AID 485314; also: % is scaled to controls: 0 for no effect and ±100 for the full control effect
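Human Pol beta at 10 nM; strand-displacement substrate 50 nM final. Compound exposure 15 min at room temperature before start, reaction 10 min at room temperature.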
* = called active by the depositor; ! = repeats disagree; [ ] = dose if it differs, or a comment. In the library only some 2.5% were active in any assay of this set; here they are far more common. Calls follow the shape of the dose curve; as a rule, active = well fitted curve in the direction sought with a large enough effect; inconclusive = small, poorly fitted or top-dose-only effect, or another doubt; inactive = no such curve, though single readings can be large; an effect the other way counts as inactive or inconclusive. Potency is read from the fitted curve at half-maximal effect.

What do the screens show for `Cc1ccc(SCc2cc(=O)c3c(=O)n(-c4ccccc4)[nH]c3[nH]2)cc1`?
POLK inh: inconclusive; Pol eta inh: -2.6%; L3MBTL1 inh: -90.1%; POLI inh: 22.4µM*; WRN inhibitor: inconclusive; POLB inh: 35.5µM*

What do the screens show for `CCOC(=O)N1CCN(Cc2nc(-c3ccc(C)cc3)no2)CC1`?
POLK inh: 2.6%; Pol eta inh: -13.0%; L3MBTL1 inh: 2.6%; POLI inh: 13.7%; WRN inhibitor: -1.4%; POLB inh: -9.3%

How did CCC(C)COC(c1ccccc1)(c1ccccc1)C(Oc1nc(C)cc(C)n1)C(=O)O (stereo not drawn) do in these assays?
POLK inh: -16.0%; Pol eta inh: 8.8%; POLI inh: 79.4µM*; WRN inhibitor: 11.5%; POLB inh: -0.2%

What do the screens show for `CC(C)OC(=O)CSc1nc(-c2ccc(F)cc2)nc2ccc(F)cc12`?
POLK inh: -1.7%; Pol eta inh: -10.4%; L3MBTL1 inh: -3.5%; POLI inh: 0.6%; WRN inhibitor: 2.6%; POLB inh: -1.6%

Results for COc1ccc(NC(=O)/C(Cl)=C(/Cl)S(=O)Cc2ccccc2Cl)cn1 (stereo not drawn) ?
POLK inh: -7.2%; Pol eta inh: 7.6%; L3MBTL1 inh: -11.5%; POLI inh: inconclusive; WRN inhibitor: 11.2µM*; POLB inh: -0.5%

What do the screens show for `Cc1sc2nc(SCc3ccc(C(=O)O)cc3)n(Cc3ccco3)c(=O)c2c1C`?
POLK inh: -5.2%; Pol eta inh: 79.4µM*; L3MBTL1 inh: -25.2%; POLI inh: inconclusive; WRN inhibitor: -18.7%; POLB inh: inconclusive

What do the screens show for `CCOC(=O)NNc1ccc2nonc2c1[N+](=O)[O-]`?
POLK inh: inconclusive; Pol eta inh: 10µM*; L3MBTL1 inh: 31.6µM*; POLI inh: 10µM*; WRN inhibitor: 50.1µM*; POLB inh: 44.7µM*

Results for CCOC(=O)c1ccc(NC(=O)Cn2ncc(Cl)c(Cl)c2=O)cc1 ?
POLK inh: -12.7%; Pol eta inh: inconclusive; L3MBTL1 inh: inconclusive; POLI inh: 28.2µM*; WRN inhibitor: -20.3%[57.1 µM]; POLB inh: 2.1%

What do the screens show for `Cc1ccc(CN(C(=O)COc2ccccc2[N+](=O)[O-])c2ccccn2)cc1`?
POLK inh: -3.6%; Pol eta inh: -7.7%; POLI inh: 10.0%; POLB inh: -1.4%

How did CCN1CCN(CCCNC(=O)CCCn2nc(C)c3sc4ccccc4c3c2=O)CC1 do in these assays?
POLK inh: 7.0%; Pol eta inh: 5.5%; POLI inh: 10.1%; WRN inhibitor: -3.3%; POLB inh: 26.5%

What do the screens show for `CCCCCCC(=O)N(O)C1CC(=O)N(c2ccc(Cl)cc2)C1=O` (stereo not drawn)?
POLK inh: 3.5%; Pol eta inh: -8.2%; L3MBTL1 inh: -0.8%; POLI inh: -1.8%; WRN inhibitor: 79.4µM*; POLB inh: -14.5%

What do the screens show for `Cc1occc1C(=O)Nc1ccc(S(=O)(=O)N2CCN(C)CC2)cc1`?
POLK inh: -7.4%; Pol eta inh: -15.0%; L3MBTL1 inh: -4.6%; POLI inh: 12.2%[58.9 µM]; WRN inhibitor: -7.3%; POLB inh: -3.3%

How did CCOc1ccc2[nH]c3c(NCCC(C)C)ncnc3c2c1 do in these assays?
POLK inh: -11.8%; Pol eta inh: -7.8%; POLI inh: 5.3%; WRN inhibitor: -15.0%[57.1 µM]; POLB inh: inconclusive

Results for Cc1cc(C(=O)Cn2ncc(Cl)c(Cl)c2=O)c(C)n1CC(F)(F)F ?
POLK inh: -31.1%; Pol eta inh: 22.4µM*; L3MBTL1 inh: -15.7%; POLI inh: inconclusive; WRN inhibitor: -24.2%; POLB inh: -3.7%

What do the screens show for `Cc1ccc(S(=O)(=O)c2nc(-c3ccc(F)cc3)oc2SCC(=O)NC2CCCCC2)cc1`?
POLK inh: 6.4%; Pol eta inh: -5.9%; POLI inh: 13.7%; POLB inh: 8.9%

Results for CCc1ccc(NC(=O)CSc2nc(-c3ccc(C)cc3)nc3c2Cc2c(CO)cnc(C)c2O3)cc1 ?
POLK inh: -4.7%; Pol eta inh: inconclusive; L3MBTL1 inh: -9.0%; POLI inh: inconclusive; POLB inh: 50.1µM*

How did O=C(Nc1cc(-c2ccccc2)sc1C(=O)O)c1cccc(F)c1 do in these assays?
POLK inh: -15.6%; Pol eta inh: inconclusive; POLI inh: inconclusive; WRN inhibitor: -21.0%; POLB inh: 70.8µM*

Results for O=C(Cn1ncc2c3ccccc3n(Cc3cccc(Cl)c3)c2c1=O)NCc1cccs1 ?
POLK inh: -26.9%; Pol eta inh: -16.6%; POLI inh: inconclusive; POLB inh: 25.1µM*

What do the screens show for `CC1=Nc2ccccc2N=C(N)C1c1ccccc1` (stereo not drawn)?
POLK inh: -13.7%; Pol eta inh: -9.8%; L3MBTL1 inh: -21.5%; POLI inh: 24.0%; WRN inhibitor: -17.3%; POLB inh: 1.1%

What do the screens show for `O=C(CCc1ccccc1)NNC(=O)COc1ccc(Br)cc1`?
POLK inh: inconclusive; Pol eta inh: 10.5%; POLI inh: 50.1µM*; WRN inhibitor: -7.3%[11.6 µM]; POLB inh: inconclusive

Results for COc1ccccc1CCc1nnc(CCC(=O)NC(C)Cn2nc(C)cc2C)o1 (stereo not drawn) ?
POLK inh: -3.0%; Pol eta inh: -10.5%; L3MBTL1 inh: 3.5%; POLI inh: 9.0%; WRN inhibitor: -3.4%; POLB inh: -27.4%

Results for C/C=C\C=C/C(=O)Nc1cccc(C2=NOC3(C2)C[C@@H](C(N)=O)N(C(=O)[C@H]2CCC(=O)N2)C3)c1 (stereo partly drawn) ?
POLK inh: -20.0%; Pol eta inh: 2.1%; POLI inh: -19.1%; WRN inhibitor: 2.9%; POLB inh: -1.1%

How did COc1ccc(C)cc1NC(=O)NNC(=O)c1cc2ccccc2cc1O do in these assays?
POLK inh: -13.3%; Pol eta inh: -0.6%; POLI inh: -26.3%; WRN inhibitor: -13.7%; POLB inh: 79.4µM*

What do the screens show for `O=[N+]([O-])c1ccc(-c2nc(NCc3ccccc3)c3ccccc3n2)cc1`?
POLK inh: -16.1%; Pol eta inh: 79.4µM*; L3MBTL1 inh: 5.0%; POLI inh: 45.9%; WRN inhibitor: -9.3%[57.1 µM]; POLB inh: 1.1%

How did NC(=O)CSc1nc2scc(-c3ccco3)c2c(=O)n1-c1ccccc1 do in these assays?
POLK inh: 44.7µM*; Pol eta inh: 79.4µM*; POLI inh: 11.2µM*; WRN inhibitor: inconclusive; POLB inh: inconclusive

Results for CCn1c(=O)c2c(O)cc(=O)oc2c2ccccc21 ?
POLK inh: -7.3%; Pol eta inh: 0.7%; L3MBTL1 inh: 1.2%; POLI inh: -7.8%; WRN inhibitor: 0.8%; POLB inh: 27.1%

What do the screens show for `Cc1csc(N(C)C(=O)CSc2nnc(COc3cccc4ccccc34)o2)n1`?
POLK inh: -12.1%; Pol eta inh: -5.8%; L3MBTL1 inh: -14.6%[11.4 µM]; POLI inh: -4.5%; WRN inhibitor: -14.2%; POLB inh: 9.7%

Results for C=CCn1c(SCC(=O)NC(=O)NCc2ccco2)nc2sc(CC)cc2c1=O ?
POLK inh: inconclusive; Pol eta inh: 11.2µM*; L3MBTL1 inh: inconclusive; POLI inh: 44.7µM*; WRN inhibitor: -20.1%[11.6 µM]; POLB inh: 14.1µM*

Results for Cc1cc2ccccc2c(=O)n1CC(=O)NCC(=O)N1CCN(c2ccccc2F)CC1 ?
POLK inh: 1.0%; Pol eta inh: -8.4%; L3MBTL1 inh: -3.3%; POLI inh: -0.4%; WRN inhibitor: -1.9%; POLB inh: 3.0%

What do the screens show for `CCOC(=O)c1cc(-c2ccncc2)nc2c1c(C)nn2-c1ccccn1`?
POLK inh: -17.4%; Pol eta inh: inconclusive; L3MBTL1 inh: -3.5%; POLI inh: 27.8%; WRN inhibitor: 10.7%; POLB inh: 7.4%
